# Unmarked numbers belong to inactive results.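 How the source made its calls: active = MAPPIT score above the 99th percentile of random reference set scores in the same batch; inactive = at or below it.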
# B1: Bre1 (protein)
# chain: MSKRSADDATGSSCLVAAAAAGQPPIKKVHFEPHLIGPVSTLEEMDIKVLEFQNKKLAQRIEQRMRTEAELRHRIEQLEKRQTQDDAVLNVVNRYWNQLNEDIRVLLQRFDAETADELENRNENEVTTSFLAQLSTWDKEELDEKLANRVQVSKRAVAKIVQVIDRLMQRNEKITHVLKGDSLASAGSGSGAGAGGEEEQQQASGDAETTTSSAGVHALEETLKQTHIEIMSENHKLQNLNTSLHEKFHTMSLKMKEYQDAHTAKETENAELKNQIDELQYDLEKIHCRNDKLENHLAEAIEKLKAYHQIYGDPNKSTNSAKTPTTTGSGGATTSVNSQLLEELQKELEEYRELANNRLQELDKLHATHRETLKEVEKLKMDIRQLPESVIVETTEYKCLQSQFSVLYNESMQIKTMLDETRNQLQTSKNQHLRQIEVMESEELIAQKKVRSEMIQMEDVLALIRKEYETLRIEFEQNMAANEQTAPINREMRHLITSLQNHNGQLKGEVQRYKRKYKDTSTDNLKLRQELADALATLEGNKLQAATGAAGEEIKQENSTGVKEENSNNVSASGQTNQTNSGNDTNVAIKEENHISAEDEADDEASGKDVKDGIKQEKLSSGDAAAAEKKDSPGPGNSTSSATNSVPVKNEKDSKDGVKGKDVKAVESETVRDLKAQLKKALNDQKEMKLLLDMYKGVSKDQRDKVQLMATEKKLRSEIEELRQQLKKLQESKREERKKLADEEALRKIKQLEEQKYELQKQMANHKPTDNSWGSGAPGTANYTRPFVGSHEEEALLNEMEVTGQAFEDMQEQNSRLIQQLREKDDANFKLMSERIKANQLHKLLREEKTVLEDQMATATTQIEAMHIVLRKLEEKERSLQATVASIEKELMLRQQAMEMHKRKAIESAQSAADLKLHLEKYHAQMKEAQQVVAEKTSSLEAEAYKTKRLQEELAQFKRKAERMKKMEMSGTTIDEVMIEEIREYKETLTCPSCKVKRKDAVLSKCFHVFCYDCLRTRYETRQRKCPKCNCAFGANDYHRLYLQ
# B2: Tollo (protein)
# chain: MLATTHMLYVLIATCVIPIFGAALSKTVLYQAPDECRWSGGGEHDITLVCHLRTINSELENTNFSVIQPQNTVRLRLECNDALFFQSSLSPDSFRSLVELRDLTIEYCKLGNLTDGSFRGLQELRNLTIRTHNGDWSTMSLEMASNSFVEFRQLERLDLSLNNIWLIPDGMVCPLKSLQHLNASYNKIQDISNFYFSASLSSRKARVCGSTLQSLDLSANKMVSLPTAMLSALGRLTHLNMAKNSMSFLADRAFEGLLSLRVVDLSANRLTSLPPELFAETKQLQEIYLRNNSINVLAPGIFGELAELLVLDLASNELNSQWINAATFVGLKRLMMLDLSANKISRLEAHIFRPLASLQILKLEDNYIDQLPGGIFADLTNLHTLILSRNRISVIEQRTLQGLKNLLVLSLDFNRISRMDQRSLVNCSQLQDLHLNDNKLQAVPEALAHVQLLKTLDVGENMISQIENTSITQLESLYGLRMTENSLTHIRRGVFDRMSSLQILNLSQNKLKSIEAGSLQRNSQLQAIRLDGNQLKSIAGLFTELPNLVWLNISGNRLEKFDYSHIPIGLQWLDVRANRITQLGNYFEIESELSLSTFDASYNLLTEITASSIPNSVEVLYLNDNQISKIQPYTFFKKPNLTRVDLVRNRLTTLEPNALRLSPIAEDREIPEFYIGHNAYECDCNLDWLQKVNRESRTQPQLMDLDQIHCRLAYARGSSHVSLIEAKSDDFLCKYASHCFALCHCCDFQACDCKMECPDRCSCYHDQSWTSNVVDCSRASYEQTLPSHIPMDSTQLYLDGNNFRELQSHAFIGRKRLKVLHLNHSRIEVLHNRTFYGLLELEVLQLQSNQLKALNGNEFQGLDNLQELYLQHNAIATIDTLTFTHLYHLKILRLDHNAITSFAVWNFLPSYLNELRLASNPWTCSCEFIDKLRDYINRHEYVVDKLKMKCDVISGNSTQQMVIYPGSGEPASLPVVQCSQTLPLGLDNNFNYAEQAGGENASNATSTKMILNQPPKLDYIPILVAILTAFIFVMICISLVFIFRQEMRVWCHSRFGVRLFYNAQKDVDKNEREKLFDAFVSYSSKDELFVNEELAPMLEMGEHRYKLCLHQRDFPVGGYLPETIVQAIDSSRRTIMVVSENFIKSEWCRFEFKSAHQSVLRDRRRRLIVIVLGEVPQKELDPDLRLYLKTNTYLQWGDKLFWQKLRFALPDVSSSQRSNVAGQSCHVPINHASYHHHHHVHQQAMPLPHSVHHHQQQFMLPPPPQQPGSFRRQPSLHQQQQQQQQIRGNNNTTQQQQQQQAALLMGGGSVGGPAPQMIPLAGGIQQQSLPLPPNQQPTPASRNLHM
# B3: RasGAP1 (protein)
# chain: MLLKKKRYMFDERDDNNINSPVAVEPSSNNNKMADTREVRIEEQLKVKIGEAKNLSSRNAANTSCSTQGTRDVYCTIALDQEEICRTPTIERTLTPFFGEEHQFKIPRRFRYLTIYLWDRDMKQDKPIGKIAIKREELHMYNHKDHWFSLRPVDQDSEVQGMVNVEVAFTEAQQTQSLSEGIDLGQHTLRHHQNLPHHSHQQRAHLNDYKENSELSNIQRASAAAASSSSAAMTLKTRAAGLFGHVHHPPSQTQHFPIINTTSTSSDQLSNWKSHGRFVGVTIKVPACVDLAKKQGTCDPFVVCTAHYSNKHQVTRRTKQRKKTVDPEFDEAMYFDLHIDADAGSTNTTGSNKSAGSLESSANKGYSIYPVGGADLVEIVVSVWHDAHGAMSDKVFLGEVRLPMLNKQEQQAVNPSAWYYLQPRSMTHSSRSLNATPRSCATPPGTRLSVDSTIGSLRLNLNYTADHVFPLATYDDLMNLLLESVDQRPITVSAVSILGELVSGKTEVAQPLVRLFTHTERIAPIIKALADHEISHLTDPTTIFRGNTLVSKMMDEAMRLSGLHYLHQTLRPVLSQIVAEKKPCEIDPSKIKDRSAVDTNLHNLQDYVERVFEAITKSADRCPKVLCQIFHDLRECAGEHFPSNREVRYSVVSGFIFLRFFAPAILGPKLFDLTTERLDAQTSRTLTLISKTIQSLGNLVSSRSSQQTCKEEFTVELYKKFCTEQHVDAVKHFLEVISTPSHASSSVHPAAAAATPLEPVLLKEGLMTKYPTSRKRFGRQFKQRHFRLTTHSLSYAKSKGKQPICDIPLQEIASVEQLKDKSFKMQNCFKIVHNDRSLIVQTTNCVEEREWFDLLHKICLMNSIRMQYFHPSAFVSGFYSCCGRSDENSPGCKKVLDKTMDYFQMDLVTALDPALDLQRIHTLIMSNMSVLESLLDPLTYHQSLSQTQHQQHNPLVPLATDLQKHSPQAFAEFKRTIEKLREKAYAIDRDHRDYKQGITRQLKYGSRQAPIGDDNYWHMMRAAGQLNQQHHQQQQHQQQQQQQQQQQLQQFQPQPVLPQMQNVRAYPYQPATSNMNAYCLHNMQYQQQRLPFHQQQQQHHQQLQQQQSQFQPLRSHQLQRHNNNLNNNNCGNGSSSSPSSTTSSVVAAPPSTTSSSQPAPPIY
# B4: tap (protein)
# chain: MAACYNAYSAGSQSFEFDEDDDDASFDSGYEKSFETEAQLSSRRRLDFGTPPTPAIPQPYSGGTWDAVPLSSPPAGFVGLLDTSSNHSTRSGRTLVEHLNSRATNGVFDPPLTSTPVKSPEDPNAPRPKRKYAVGKNRVTRSRSPTQVVKIKRFRRMKANDRERNRMHNLNDALEKLRVTLPSLPEETKLTKIEILRFAHNYIFALEQVLESGGSINLDLEKLQNFTLSGERITKELFDALFVNPQPYPLFGRMFPYGQGMAPLAQHQTAPASHAEQPPAMGGFQHGMDYPQQPPGFDFTGSMRFYHQQQQQPHQPHHLQPNPQQESSPQQFSQEKYDLFRGSFDAAANLHSTNLDSGIHQQSSFYSQTPPWKDYPEDQAHVHPVPHQHSYKNFAPQV
# B5: sgg (protein)
# chain: MSGRPRTSSFAEGNKQSPSLVLGGVKTCSRDGSKITTVVATPGQGTDRVQEVSYTDTKVIGNGSFGVVFQAKLCDTGELVAIKKVLQDRRFKNRELQIMRKLEHCNIVKLLYFFYSSGEKRDEVFLNLVLEYIPETVYKVARQYAKTKQTIPINFIRLYMYQLFRSLAYIHSLGICHRDIKPQNLLLDPETAVLKLCDFGSAKQLLHGEPNVSYICSRYYRAPELIFGAINYTTKIDVWSAGCVLAELLLGQPIFPGDSGVDQLVEVIKVLGTPTREQIREMNPNYTEFKFPQIKSHPWQKVFRIRTPTEAINLVSLLLEYTPSARITPLKACAHPFFDELRMEGNHTLPNGRDMPPLFNFTEHELSIQPSLVPQLLPKHLQNASGPGGNRPSAGGAASIAASGSTSVSSTGSGASVEGSAQPQSQGTAAAAGSGSGGATAGTGGASAGGPGSGNNSSSGGASGAPSAVAAGGANAAVAGGAGGGGGAGAATAAATATGAIGATNAGGANVTDS
# B6: bol (protein)
# chain: MHKIAAAPPPSATPGGGLETPLAAPKYGTLIPNRIFVGGISGDTTEADLTRVFSAYGTVKSTKIIVDRAGVSKGYGFVTFETEQEAQRLQADGECVVLRDRKLNIAPAIKKQPNPLQSIVATNGAVYYTTTPPAPISNIPMDQFAAAVYPPAAGVPAIYPPSAMQYQPFYQYYSVPMNVPTIWPQNYQENHSPLLHSPTSNPHSPHSQSHPQSPCWSIEDLRDTLPRV
# B7: crn (protein)
# chain: MERPQKMPKVAKVKNKAPAEVQITAEQLLREAKERDLEILPPPPKQKISDPAELADYQQRKRKTFEDNLRKNRMVVSHWIKYAQWEEQQQEIQRARSIWERALDNEHRNVTLWLKYAEMEMKNKQVNHARNLWDRAVTIMPRVNQFWYKYTYMEEMLENVAGARQVFERWMEWQPEEQAWQTYVNFELRYKEIDRAREIYERFVYVHPDVKNWIKFARFEESHGFIHGSRRVFERAVEFFGDDYIEERLFIAFARFEEGQKEHDRARIIYKYALDHLPKDRTQELFKAYTKHEKKYGDRAGIEDVIVSKRKYQYEQEVAANPTNYDAWFDYLRLIEAEGDRDQIRETYERAISNVPPANEKNFWRRYIYLWINYALYEELEAEDAERTRQIYKTCLELIPHKQFTFSKLWLLYAQFEIRCKELQRARKALGLAIGMCPRDKLFRGYIDLEIQLREFERCRMLYEKFLEFGPENCVTWMKFAELENLLGDTDRARAIFELAVQQPRLDMPELLWKAYIDFEVALGETELARQLYERLLERTQHVKVWMSFAKFEMGLSHGDSGPDAELNVQLARRIYERANEMLRQLGDKESRVLLLEAWRDFERDASDSQEMQKVMDKMPRRIKKRQKIVSDNGVEEGWEEVFDYIFPEDEMARPNLKLLAAAKMWKTQKDNTVDDPPATAIASEPEPAADAAPADTTDSGD
# B8: Vha14-1 (protein)
# chain: MALHSAIKGKLISVIGDEDTCVGFLLGGVGEINKNRHPNFMVVDKNTAVSELEDCFKRFLKRDDIDIILINQNCAELIRHVIDAHTSPVPAVLEIPSKDHPYDASKDSILRRARGMFNPEDLVR
# Experiments:
# Assay in all cases: MAPPIT interaction score (arbitrary units); higher = stronger binary interaction signal, active = hit call of the paper
# CG9040 = conditions: MAPPIT configuration: N-N; pair source set: Finley_Y2H
# CG9133 = conditions: MAPPIT configuration: N-N; pair source set: screen_1
# GstT2 = conditions: MAPPIT configuration: N-N; pair source set: screen_1
# CG8043 = conditions: MAPPIT configuration: N-N; pair source set: DPIM
# CG8320 = conditions: MAPPIT configuration: N-C; pair source set: screen_4
# CG9676 = conditions: MAPPIT configuration: N-N; pair source set: RRS
# CG9106 = conditions: MAPPIT configuration: N-N; pair source set: screen_2
# CG8128 = conditions: MAPPIT configuration: N-N; pair source set: Finley_Y2H
# CG8292 = conditions: MAPPIT configuration: N-N; pair source set: Curagen_low_conf
# 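Further: HEK293T cells with Epo stimulation, STAT-responsive firefly luciferase reporter, fold induction versus unstimulated cells divided by the larger fold induction of two negative controls lacking either bait or prey.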
binder,measurement,setting,value
B1,MAPPIT interaction score,CG9040,-0.0702
B2,MAPPIT interaction score,CG9133,1.51
same,MAPPIT interaction score,GstT2,2.34
B3,MAPPIT interaction score,CG8043,0.645
B4,MAPPIT interaction score,CG8320,-0.175
B5,MAPPIT interaction score,CG9676,0.279
B6,MAPPIT interaction score,CG9106,3.9 (active)
B7,MAPPIT interaction score,CG8128,2.14
B8,MAPPIT interaction score,CG8292,-0.0476
